Measurements: PubChem BioAssay (EPA / NIEHS)
The source made the active and inactive calls. How the source made its calls: active means hit-call score of the fitted dose curve at least 0.9, where 1 is the maximum; inactive means score below 0.9.

read-out: Matrix Metallopeptidase 1 (MMP1), MMP1 (gene 4312); experiment: BSK_BF4T_MMP1: BioMAP Diversity Plus: BF4T Assay for Matrix Metallopeptidase 1 (MMP1) Biomarker Activity (AID 2284270); conditions: primary human bronchial epithelial cells with fibroblasts
Procedure: BSK_BF4T is a cell-based, multiplexed-readout assay that uses bronchial epithelial cells and dermal fibroblasts, a human vascular primary cell, with measurements taken at 24 hours after chemical dosing in a microplate: 96-well plate.BSK_BF4T_MMP1 is an assay component measured in the BSK_BF4T assay. It measures MMP-1 antibody related to regulation of gene expression using ELISA technology.Data from the assay component BSK_BF4T_MMP1 was analyzed at the endpoint, BSK_BF4T_MMP1, in the positive analysis fitting direction relative to DMSO as the negative control and baseline of activity. Using a type of binding reporter, gain or loss-of-signal activity can be used to understand protein changes. To generalize the intended target to other relatable targets, this assay endpoint is annotated to the 'protease' intended target family, where the subfamily is 'matrix metalloproteinase'.
The levels of cell surface (or secreted, indicated by the prefix "s") biomarker endpoints were measured by ELISA. Overt cytotoxicity to cells in confluent adherent cultures (all systems other than the BT system) was assessed by measuring total protein levels using sulforhodamine B (SRB) staining in parallel cultures at the time of biomarker measurements, indicated as SRB endpoints. For proliferation assays for adherent cell types, individual cell types are cultured at sub-confluence and relative cell numbers quantified by SRB staining at time points optimized for each system (48 h: 3C and CASM3C systems; 72 h: BT and HDF3CGF systems; 96 h: SAg system). SRB was performed by staining cells with 0.1% SRB after fixation with 10% TCA and reading wells at 560 nm.Viability and proliferation of PBMC (T cells) was quantified by Alamar Blue reduction for the SAg and BT systems. For PBMC viability (referred to as PBMC Cytotoxicity within the assay endpoint names), cells were plated (75,000/well in a 96-well plate) and then chemical samples added for 1 h before addition of activators, SEB and TSST-1 (20 ng/mL final concentration each). Cells were incubated for 90 h. Then, Alamar Blue (20 uL/well) (Invitrogen, Cat DAL1100) was added for 6 h, and the plates were read with a fluorescence microplate reader at 546/580 nm (excitation/emission). For PBMC proliferation, cells were plated and activated as above but incubated for only 16 h prior to addition of Alamar Blue. Plates were read after 6 h.

| SMILES | outcome |
| --- | --- |
| O=C(O)C(F)(F)OC(F)(F)C(F)(F)OC(F)(F)F | inactive |
| O=C(O)C(F)(F)C(F)(F)C(=O)O | inactive |
| O=C(O)C(F)(F)OC(F)(F)C(F)(F)OC(F)(F)C(=O)O | inactive |
| O=C(O)C(F)(OC(F)(F)C(F)(F)C(F)(F)F)C(F)(F)F (centres undefined) | inactive |
| O=C(O)C=CC(F)(C(F)(F)F)C(F)(F)F | inactive |
| CC(O)C(F)(F)C(F)(F)F (centres undefined) | inactive |
| COC(=O)C(F)(F)C(F)(F)OC(F)(C(F)(F)F)C(F)(F)OC(F)=C(F)F (centres undefined) | inactive |
| C=CC(=O)OCC(F)(F)C(F)F | inactive |
| O=S(=O)(F)C(F)(F)C(F)(F)C(F)(F)C(F)(F)C(F)(F)C(F)(F)C(F)(F)C(F)(F)F | inactive |
| OCC(F)(F)OC(F)(F)C(F)(F)OC(F)(F)C(F)(F)OC(F)(F)F | inactive |
| FC(F)(F)C(F)(C(F)(F)F)C(F)(F)C(F)(F)CC1CO1 (centres undefined) | inactive |
| NC(=O)C(F)(F)C(F)(F)F | inactive |
| OCC(F)(F)OC(F)(F)C(F)(F)OC(F)(F)CO | inactive |
| OCC(F)(F)OC(F)(F)C(F)(F)OC(F)(F)C(F)(F)OC(F)(F)CO | inactive |
